Our source for the growth values is PubChem BioAssay (NCI).

Compounds without any hit were thinned out: in the full panel of roughly 83,000, 20% have a hit.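 Growth was measured after 48 h exposure to one concentration of compound in 96-well plates. Values under 10 count as active.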 Unmarked numbers belong to inactive results. Calls of active or inactive are those of the source.

The experiment has as its system NCI-H522 lung. The experiment in a line: NCI-60 one-dose screen, 48 h (100 = growth as untreated, 0 = no growth, -100 = all killed). The settings on record: 10 µM unless noted. The procedure: Growth inhibition of the NCI-H522 human Non-Small Cell Lung tumor cell line is measured as a screen for anti-cancer activity. Cells are grown in 96 well plates and exposed to the test compound for 48 hours. Compounds are tested at a single concentration, which is 10^-5 M for most compounds. The reported endpoint is percent growth (GI% or GIPRCNT), where numbers from 0 - 100% represent growth inhibition, and numbers from -100% - 0 represent cell death. For example, a value of 40 represents 60% growth inhibition. A value of 0 means no net growth occurred over the course of the experiment. A value of -40 indicates 40% of cells at the beginning of the experiment died by the end of the experiment. A value of -100 means all cells are dead at the end of the experiment.
NCI-60 Human Tumor Cell Lines Screen was performed using the standard one-dose NCI protocol, which is described in more detail at https://dtp.cancer.gov/discovery_development/nci-60/default.htm.
Compounds with GIPRCNT values below 10 were considered active. Activity score was based on GIPRCNT using the following formula: […]
Score is 0 for GIPRCNT values of 100 or above, 50 for GIPRCNT values of 0, and 100 for GIPRCNT values of -100.
For the molecule `Cc1cc(O)c2cc3c(O)c(O)ccc3cc2c1`, the growth was 88.6%.
In the case of `COc1ccc(C(=O)OC2C(OC3C(O)COC(O[C@H]4C[C@H]5[C@@H]6CC=C7C[C@@H](O)CC[C@]7(C)[C@H]6CC[C@]5(C)[C@H]4[C@H](C)C(=O)CCC(C)C)C3OC(=O)C(C)C)OCC(O)C2O)cc1` (stereo not given in full) it was -46.1% (active).
Then `CN(C)c1nc(-c2cccs2)n2nc(-c3ccco3)cc2n1`, with 96.2%.
In the case of `COc1ccc2nc(C)cc(Sc3nc4ccccc4s3)c2c1` it was -20.9% (active); in that of `COc1ccc2c(c1)C1=NN(C(=O)CO)[C@H](c3ccc(OC(F)(F)F)cc3)[C@@H]1CC2`, 82.6%; in that of `Cn1c(=O)c2c(nc(N/N=C/c3ccccc3Cl)n2C)n(C)c1=O`, 83.1%.
For `CCCCCCCCCCCCCCCCCC(=O)[O][Sn]([CH2]CCC)([CH2]CCC)[CH2]CCC`, the growth was -54.3% (active).
Then `COc1ccc2c(c1)sc1nc(-c3ccccc3)c(-c3cccc4ccccc34)n12`, with -11% (active).
Consider `COc1cc(C)c(Cl)cc1C1=NN(c2ccc(S(N)(=O)=O)cc2)C(/C=C/c2ccccc2)C1` (stereo not given), for which the growth is 27%.
Then `COc1ccc2c(c1)N(Cc1ccc(Cl)cc1)CCC2N1CCCC1=O` (stereo not given), with 32%; and `O=C(Nc1ccc(Cl)cc1)c1cc(-c2ccc(Cl)cc2)c2sc(=O)[nH]c2n1`, with -26.3% (active); and `Cc1ccc(Nc2cccc3ccccc23)cc1`, with 68.4%.
Then `COc1cc(C2C(C#N)=C(N)Oc3cc4c(cc32)OCO4)cc2c1OCO2` (stereo not given), with 5.81% (active); and `Nc1c(Br)cc2c(c1Br)Cc1cc(Cl)ccc1-2`, with 102%.
In the case of `Fc1ccc(-c2nc(-c3ccc(-c4nc5ccc(F)cc5[nH]4)cc3)no2)cc1` it was 91.4%.
Consider `N/N=C(\C(=N\N)c1ccccc1)c1ccccc1`, for which the growth is 86.6%.
In the case of `COc1ccc(-c2nc3c(c(-c4ccc(Cl)cc4)nn3-c3ccccc3)c(-c3ccc(O)cc3)c2C#N)cc1` it was 58.3%.
In the case of `Clc1cc2nc(-c3ccccc3)c(-c3ccccc3)nc2cc1Cl` it was 86.1%; in that of `O=C(c1ccccc1)C1OC1C(=O)c1ccccc1` (stereo not given), 8.93% (active).
For `CCOC(=O)Nc1ccc2nc(N3CCCCCC3)sc2c1`, the growth was -12.7% (active).
For `Cc1ccc(NC(=O)c2sc3nc4c(cc3c2N)C(=O)CCC4)cc1Cl`, the growth is 96.1%.
In the case of `Clc1ccc(-c2cnc3c(-c4ccnc(N5CCNCC5)c4)cnn3c2)cc1` it was -53.8% (active); in that of `CCN1C(=O)N(CC)C2C1NN=c1s/c(=C\c3ccc(Br)cc3)c(=O)n12` (stereo not given), -49.9% (active).
Then `CNC(=O)c1c(NC(=O)c2cccc(C(F)(F)F)c2)sc2c1CCC(=O)C2`, with -28.3% (active); and `O=C(CC(=O)C(F)(F)C(F)(F)C(F)(F)F)c1cc2ccccc2o1`, with 108%.
As for `CN1C2CCC1/C(=C\c1ccc(Cl)cc1)C(=O)/C2=C/c1ccc(Cl)cc1`, the growth is 54.7%.
Then `C=C[C@H]1CCC/C=C/[C@@H]2C[C@H](O)C[C@H]2[C@H](O)/C=C/C(=O)O1`, with -37.8% (active).
Then `COc1ccccc1/C=N\Nc1ccc([N+](=O)[O-])cn1`, with 101%; and `CCOC(=O)c1cc(N)nc2ccccc12`, with 101%.
Consider `O=C1CCCN1C(O)CCN(Cc1ccccc1)Cc1ccc(Cl)cc1` (stereo not given), for which the growth is 93.3%.
Then `CC(SC(C)C(=O)N/N=C/c1cccc(Cl)c1)C(=O)N/N=C\c1cccc(Cl)c1` (stereo not given), with 60%; and `CCN1C(=O)N(CC)C2C1NC(=O)N2/N=C/C=C/c1ccccc1` (stereo not given), with 2.08% (active).
With `COC1(OC)C2(Cl)CCC1(Cl)C(Cl)=C2Cl`, the growth was 97%.
On to `O=[N+]([O-])c1ccc(N/N=C\c2ccc(O)cc2O)nc1`, for which the growth was 10.9%.
Then `COc1ncnc2[nH]cc(CN3CCN(c4ccc(F)cc4)CC3)c12`, with 95.1%; and `O=C1SCN(Cc2ccccc2)CN1Cc1ccccc1`, with 26.3%; and `CCc1c(C)c2ccc(O)c(-c3cc(-c4ccccc4)c(C#N)c(=O)[nH]3)c2oc1=O`, with 109%.
Then `C=C1C(=O)O[C@H]2[C@H]1CC/C(COC(=O)NCc1ccc(Cn3c(=O)sn(CCCl)c3=O)cc1)=C\CC[C@@]1(C)O[C@@H]21`, with -68% (active); and `CCCNCCC(C)=O`, with 99.6%; and `CC(C)(C)[Si](C)(C)OC1[C@@H](O[Si](C)(C)C(C)(C)C)[C@@H](CNC(=O)NC(=O)NC(=O)CCl)O[C@H]1n1cnc2c(NC(=O)Nc3ccccc3)ncnc21` (stereo not given in full), with -78.6% (active).
